Values joined by “and” are separate entries in the source; they are usually repeats but may differ in a detail not shown here. Equal entries are not always repeated. Records with an inconclusive call do not appear. Entries that show only a call come without a potency. Active and inactive are the calls of the source. Unless noted, calls follow the shape of the full dose curve.
experiment: qHTS assay for small molecules that induce genotoxicity in human embryonic kidney cells expressing luciferase-tagged ATAD5 (AID 651632; active = well fitted activation curve with a large enough effect in the repeat runs; also: nearly all actives have a fitted effect of over 15% in size); conditions: HEK293T ATAD5-luciferase induction, 16 h; series mostly up to 83.3 µM
Outline: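 Genotoxicity read-out via ATAD5-luciferase: HEK293T cells, 16 hr compound incubation at 37C, Amplite detection.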

Q: With CC(=O)OC1CC(C)OC(C)O1 (centres undefined) as the compound, how does the outcome read?
A: Its outcome is “inactive”.

Q: Which outcome does the source give for CCc1ccccc1CC here?
A: The outcome was “inactive”.

Q: With C=C(C)[C@H]1CC=C(C)C(=O)C1 as the compound, how does the outcome read?
A: The outcome was “inactive”.

Q: Which outcome does the source give for CCNc1cccc(C)c1 here?
A: The outcome was “inactive”.

Q: Which outcome does the source give for CC(=O)Oc1ccc(C)cc1 here?
A: Its outcome is “inactive”.

Q: Which outcome does the source give for CC(C)(Oc1ccc(CCNC(=O)c2ccc(Cl)cc2)cc1)C(=O)O here?
A: The outcome was “inactive”.

Q: For O=c1[nH]cnc2[nH]ncc12, which outcome is on record?
A: Its outcome is “inactive”.

Q: For O=C(O)Cn1c(=O)n(Cc2ccc(Br)cc2F)c(=O)c2ccc(Cl)cc21, which outcome is on record?
A: The outcome was “inactive”.

Q: Which outcome does the source give for CC(=O)OCc1ccco1 here?
A: Its outcome is “inactive”.

Q: With CC(=O)OCc1ccccc1 as the compound, how does the outcome read?
A: The outcome was “inactive”.

Q: Which outcome does the source give for COc1ccc(N)c(C)c1 here?
A: Its outcome is “inactive”.

Q: With O=C(O)c1ccc(C(=O)O)c(C(=O)O)c1 as the compound, how does the outcome read?
A: The outcome was “inactive”.

Q: For CC(C)CC(C)O (centres undefined), which outcome is on record?
A: The outcome was “inactive”.

Q: Which outcome does the source give for CCCCCCCCCCO here?
A: Its outcome is “inactive”.

Q: For COC(=O)CCCC(=O)OC, which outcome is on record?
A: Its outcome is “inactive”.

Q: For CCNc1ccccc1, which outcome is on record?
A: Its outcome is “inactive”.

Q: Which outcome does the source give for CC(C)(C#N)c1cc(Cn2cncn2)cc(C(C)(C)C#N)c1 here?
A: The outcome was “inactive”.

Q: Which outcome does the source give for O=S(=O)(O)c1ccc(N=Nc2c(O)ccc3cc(S(=O)(=O)O)ccc23)cc1 here?
A: Its outcome is “inactive”.

Q: For CC1(C)NC(=O)NC1=O, which outcome is on record?
A: The outcome was “inactive”.

Q: For CCO[Si](CCC#N)(OCC)OCC, which outcome is on record?
A: The outcome was “inactive”.

Q: Which outcome does the source give for CC(C)=CCl here?
A: Its outcome is “inactive”.

Q: Which outcome does the source give for CN(C)CCOC(=O)COc1ccc(Cl)cc1 here?
A: The outcome was “inactive”.

Q: For CC(O)CC(C)(C)O (centres undefined), which outcome is on record?
A: The outcome was “inactive”.

Q: Which outcome does the source give for Nc1ccc(Cl)c(N)c1 here?
A: The outcome was “inactive”.

Q: Which outcome does the source give for OC1C(O)C(O)C(O)C(O)C1O (centres undefined) here?
A: The outcome was “inactive”.

Q: With COc1cc(OC)c(C(=O)CCCN2CCCC2)c(OC)c1 as the compound, how does the outcome read?
A: Its outcome is “inactive”.

Q: Which outcome does the source give for CC(=O)OCCOC(C)=O here?
A: Its outcome is “inactive”.

Q: Which outcome does the source give for C[C@]12CCC(=O)C=C1CC[C@@H]1[C@@H]2[C@@H](O)C[C@@]2(C)[C@H]1CC[C@]2(O)C(=O)CO here?
A: Its outcome is “inactive”.

Q: Which outcome does the source give for CC(C)c1cccc(C(C)C)c1 here?
A: The outcome was “inactive”.

Q: With O=[N+]([O-])c1ccc2nc[nH]c2c1 as the compound, how does the outcome read?
A: The outcome was “inactive”.

Q: With COc1ccc(C)cc1N as the compound, how does the outcome read?
A: Its outcome is “inactive”.

Q: With COc1ccc(CCC(C)=O)cc1 as the compound, how does the outcome read?
A: The outcome was “inactive”.

Q: Which outcome does the source give for CCCCCC(=O)O here?
A: The outcome was “inactive”.

Q: With OCc1cccc(Oc2ccccc2)c1 as the compound, how does the outcome read?
A: The outcome was “inactive”.

Q: With CC(C)CCCCCCCOC(=O)CCCCC(=O)OCCCCCCCC(C)C as the compound, how does the outcome read?
A: The outcome was “inactive”.

experiment: qHTS assay for small molecule agonists of the p53 signaling pathway - cell viability (AID 651633); conditions: p53RE-bla HCT-116 viability, ATP luminescence, 16 h; series mostly up to 83.3 µM;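 also: p53RE-bla HCT reporter cells with a stable beta-lactamase p53 reporter; nearly all actives have a fitted effect of over 30% in size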
Outline: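 p53RE-bla cells were treated with compound for 16 hours at 37 C. Cytotoxicity was then measured as CellTiter-Glo luminescence after 30 min at room temperature.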

Q: For CCc1ccccc1CC, which outcome is on record?
A: The outcome was “inactive”.

Q: With C=C(C)[C@H]1CC=C(C)C(=O)C1 as the compound, how does the outcome read?
A: Its outcome is “inactive”.

Q: Which outcome does the source give for CCNc1cccc(C)c1 here?
A: The outcome was “inactive”.

Q: Which outcome does the source give for CC(=O)Oc1ccc(C)cc1 here?
A: The outcome was “inactive”.

Q: With CC(C)(Oc1ccc(CCNC(=O)c2ccc(Cl)cc2)cc1)C(=O)O as the compound, how does the outcome read?
A: The outcome was “inactive”.

Q: For O=c1[nH]cnc2[nH]ncc12, which outcome is on record?
A: Its outcome is “inactive”.

Q: For O=S(=O)(O)c1ccccc1, which outcome is on record?
A: Its outcome is “inactive”.

Q: Which outcome does the source give for O=C(O)Cn1c(=O)n(Cc2ccc(Br)cc2F)c(=O)c2ccc(Cl)cc21 here?
A: The outcome was “inactive”.

Q: For N#Cc1ccccc1, which outcome is on record?
A: Its outcome is “inactive”.

Q: Which outcome does the source give for CC(=O)OCc1ccccc1 here?
A: Its outcome is “inactive”.

Q: For COc1ccc(N)c(C)c1, which outcome is on record?
A: Its outcome is “inactive”.

Q: For O=C(O)c1ccc(C(=O)O)c(C(=O)O)c1, which outcome is on record?
A: Its outcome is “inactive”.

Q: With CCCCCCCCCCO as the compound, how does the outcome read?
A: Its outcome is “inactive”.

Q: With N[C@H](Cc1c[nH]c2ccccc12)C(=O)O as the compound, how does the outcome read?
A: The outcome was “inactive”.

Q: For COC(=O)CCCC(=O)OC, which outcome is on record?
A: The outcome was “inactive”.

Q: Which outcome does the source give for CCNc1ccccc1 here?
A: Its outcome is “inactive”.

Q: Which outcome does the source give for CC(C)(C#N)c1cc(Cn2cncn2)cc(C(C)(C)C#N)c1 here?
A: Its outcome is “inactive”.

Q: With O=S(=O)(O)c1ccc(N=Nc2c(O)ccc3cc(S(=O)(=O)O)ccc23)cc1 as the compound, how does the outcome read?
A: Its outcome is “inactive”.

Q: For CC1(C)NC(=O)NC1=O, which outcome is on record?
A: The outcome was “inactive”.

Q: For CCO[Si](CCC#N)(OCC)OCC, which outcome is on record?
A: The outcome was “inactive”.

Q: With CC(C)=CCl as the compound, how does the outcome read?
A: The outcome was “inactive”.

Q: For CN(C)CCOC(=O)COc1ccc(Cl)cc1, which outcome is on record?
A: Its outcome is “inactive”.

Q: For CC(O)CC(C)(C)O (centres undefined), which outcome is on record?
A: Its outcome is “inactive”.

Q: Which outcome does the source give for Nc1ccc(Cl)c(N)c1 here?
A: The outcome was “inactive”.

Q: Which outcome does the source give for OC1C(O)C(O)C(O)C(O)C1O (centres undefined) here?
A: Its outcome is “inactive”.

Q: With COc1cc(OC)c(C(=O)CCCN2CCCC2)c(OC)c1 as the compound, how does the outcome read?
A: Its outcome is “inactive”.

Q: For CC(=O)OCCOC(C)=O, which outcome is on record?
A: The outcome was “inactive”.

Q: For COc1ccc(C)cc1N, which outcome is on record?
A: Its outcome is “inactive”.

Q: With COc1ccc(CCC(C)=O)cc1 as the compound, how does the outcome read?
A: Its outcome is “inactive”.

Q: For CCCCCC(=O)O, which outcome is on record?
A: Its outcome is “inactive”.

Q: Which outcome does the source give for OCc1cccc(Oc2ccccc2)c1 here?
A: Its outcome is “inactive”.

Q: For CC(C)CCCCCCCOC(=O)CCCCC(=O)OCCCCCCCC(C)C, which outcome is on record?
A: The outcome was “inactive”.

experiment: qHTS assay for small molecules that induce genotoxicity in human embryonic kidney cells expressing luciferase-tagged ATAD5 - cell viability (AID 651634); conditions: HEK293T ATAD5-luc cells viability, CellTiter-Fluor, 15.5 h; series mostly up to 83.3 µM; also: nearly all actives have a fitted effect of over 25% in size; also: potency is read from the fitted curve at half-maximal effect
Outline: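 Live-cell protease activity (CellTiter-Fluor, fluorescence) indicates viability. HEK293T cells with luciferase-tagged ATAD5; 15.5 hr compound treatment at 37C.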

Q: Which Potency does the source give for CC(=O)OC1CC(C)OC(C)O1 (centres undefined) here?
A: Its Potency is “inactive”.

Q: Which Potency does the source give for CCc1ccccc1CC here?
A: The Potency was “inactive”.

Q: For C=C(C)[C@H]1CC=C(C)C(=O)C1, which Potency is on record?
A: Its Potency is “inactive”.

Q: For CCNc1cccc(C)c1, which Potency is on record?
A: Its Potency is “inactive”.

Q: Which Potency does the source give for CC(=O)Oc1ccc(C)cc1 here?
A: Its Potency is “inactive”.

Q: Which Potency does the source give for CC(C)(Oc1ccc(CCNC(=O)c2ccc(Cl)cc2)cc1)C(=O)O here?
A: The Potency was “inactive”.

Q: With O=c1[nH]cnc2[nH]ncc12 as the compound, how does the Potency read?
A: Its Potency is “inactive”.

Q: Which Potency does the source give for O=S(=O)(O)c1ccccc1 here?
A: The Potency was “inactive”.

Q: Which Potency does the source give for CC(=O)OCc1ccco1 here?
A: Its Potency is “inactive”.

Q: Which Potency does the source give for N#Cc1ccccc1 here?
A: The Potency was “inactive”.

Q: With CC(=O)OCc1ccccc1 as the compound, how does the Potency read?
A: The Potency was “inactive”.

Q: With COc1ccc(N)c(C)c1 as the compound, how does the Potency read?
A: Its Potency is “inactive”.

Q: Which Potency does the source give for O=C(O)c1ccc(C(=O)O)c(C(=O)O)c1 here?
A: The Potency was “inactive”.

Q: Which Potency does the source give for CC(C)CC(C)O (centres undefined) here?
A: Its Potency is “inactive”.

Q: For CCCCCCCCCCO, which Potency is on record?
A: Its Potency is “inactive”.

Q: With N[C@H](Cc1c[nH]c2ccccc12)C(=O)O as the compound, how does the Potency read?
A: The Potency was “inactive”.

Q: Which Potency does the source give for COC(=O)CCCC(=O)OC here?
A: Its Potency is “inactive”.

Q: Which Potency does the source give for CCNc1ccccc1 here?
A: The Potency was “inactive”.

Q: For CC(C)(C#N)c1cc(Cn2cncn2)cc(C(C)(C)C#N)c1, which Potency is on record?
A: The Potency was “inactive”.

Q: For O=S(=O)(O)c1ccc(N=Nc2c(O)ccc3cc(S(=O)(=O)O)ccc23)cc1, which Potency is on record?
A: The Potency was 30.8 µM (active) and 30.6 µM (active).

Q: Which Potency does the source give for CC1(C)NC(=O)NC1=O here?
A: Its Potency is “inactive”.

Q: Which Potency does the source give for CCO[Si](CCC#N)(OCC)OCC here?
A: The Potency was “inactive”.

Q: Which Potency does the source give for CC(C)=CCl here?
A: Its Potency is “inactive”.

Q: For CN(C)CCOC(=O)COc1ccc(Cl)cc1, which Potency is on record?
A: The Potency was “inactive”.

Q: Which Potency does the source give for CC(O)CC(C)(C)O (centres undefined) here?
A: The Potency was “inactive”.

Q: Which Potency does the source give for Nc1ccc(Cl)c(N)c1 here?
A: Its Potency is “inactive”.

Q: For OC1C(O)C(O)C(O)C(O)C1O (centres undefined), which Potency is on record?
A: Its Potency is “inactive”.

Q: For COc1cc(OC)c(C(=O)CCCN2CCCC2)c(OC)c1, which Potency is on record?
A: Its Potency is “inactive”.

Q: With CC(=O)OCCOC(C)=O as the compound, how does the Potency read?
A: Its Potency is “inactive”.

Q: Which Potency does the source give for C[C@]12CCC(=O)C=C1CC[C@@H]1[C@@H]2[C@@H](O)C[C@@]2(C)[C@H]1CC[C@]2(O)C(=O)CO here?
A: The Potency was “inactive”.

Q: With CC(C)c1cccc(C(C)C)c1 as the compound, how does the Potency read?
A: Its Potency is “inactive”.

Q: With O=[N+]([O-])c1ccc2nc[nH]c2c1 as the compound, how does the Potency read?
A: Its Potency is “inactive”.

Q: For COc1ccc(C)cc1N, which Potency is on record?
A: The Potency was “inactive”.

Q: With COc1ccc(CCC(C)=O)cc1 as the compound, how does the Potency read?
A: The Potency was “inactive”.

Q: With CCCCCC(=O)O as the compound, how does the Potency read?
A: The Potency was “inactive”.

Q: Which Potency does the source give for OCc1cccc(Oc2ccccc2)c1 here?
A: The Potency was “inactive”.

Q: Which Potency does the source give for CC(C)CCCCCCCOC(=O)CCCCC(=O)OCCCCCCCC(C)C here?
A: The Potency was “inactive”.

— PubChem BioAssay (Tox21)
